# Inconclusive results are not listed. Active and inactive are the calls of the source. The call rests on the fitted dose curve; in most records, active means well fitted cell-killing curve with a large enough effect; inconclusive means small, poorly fitted or top-dose-only effect, or effect the other way; inactive means flat fitted curve, though single readings scatter. Where a SMILES comes first, the peptide text is derived from it. The star is where a group is joined. AFC = O=c1cc(C(F)(F)F)c2ccc(N*)cc2o1
# Tested on: Tov-21-G
# Assay: Primary qHTS to identify gynecologic anti-cancer compounds using libraries of approved drugs and bioactive compounds (AID 1345084); further: nearly all actives have a fitted effect of over 55% in size
# Details: Gynecologic cancer cell panel viability, ATPlite luminescence, 48 h; series mostly up to 57.5 µM; activity change, negative = cytotoxicity: at the top concentration
# Summary of the method: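 Five-concentration response, 48 h; readout is ATP-driven luciferase luminescence.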
# On the % scale 0 is the no-effect control and ±100 the full control effect; potency means the concentration at half of the fitted maximal effect.
Structure (SMILES),"activity change, negative = cytotoxicity",Potency
CCC(C)C(=O)O[C@H]1CCC=C2C=C[C@H](C)[C@H](CC[C@@H](O)C[C@@H](O)CC(=O)O)[C@H]21 (some centres not stated),-4.18% [at 25.3 µM] (inactive),
CC(=O)NC1C(OC(C)(C)C2CCC3(C)C=C(C4CCC5C4(C)CC(O)C4OC(C(C)(C)O)CCC45C)CCC3O2)OC(CO)C(O)C1O (configuration not stated),0.35% [at 25.3 µM] (inactive),
CC(=O)O[C@@H]1c2c3c(cc(O)c2C(=O)O[C@@H]1C)O[C@@]1(C)[C@@H](O)C[C@H]2C(C)(C)C(=O)C=C[C@]2(C)[C@@H]1C3,-6.65% [at 25.3 µM] (inactive),
COc1c(C)c(OCC(O)C(C)(C)O)cc2c1COC2=O (configuration not stated),-4.5% (inactive),
CC(=O)CC1CCC(C(C)C(=O)OCC(O)CO)O1 (configuration not stated),0.434% (inactive),
O=C(O)COCCN1CCN([C@H](c2ccccc2)c2ccc(Cl)cc2)CC1,2.19% (inactive),
Nc1nc2c(ncn2[C@@H]2O[C@@H]3COP(=O)(O)O[C@H]3[C@H]2O)c(=O)[nH]1,1.5% (inactive),
CC1=C(C(=O)O)/C(=C/CO[C@@H]2O[C@H](COC(=O)/C=C/c3ccc(O)cc3)[C@@H](O)[C@H](O)[C@H]2O)C(O)C1 (some centres not stated),-4.23% [at 25.3 µM] (inactive),
Cc1cc(C)c2c(N)c(C(=O)NCc3ccc(Cl)cc3)sc2n1,8.78% (inactive),
CC(=O)OC1C(O)C2C(C)C3=CC(=O)OC3(O)CC2C2(C)CCCC(C)(CO)C12 (configuration not stated),-6.2% [at 25.3 µM] (inactive),
CC(C)C(NC(=O)c1ccc2ccccc2n1)C(=O)NC(CC(=O)O)C(=O)COc1c(F)cccc1F (configuration not stated),0.888% (inactive),
O=C(Nc1ccc(-c2ccncc2)cc1)N[C@H](CO)c1ccccc1,1.51% (inactive),
CC1=CC2/C=C(\C)CC[C@@H](O)[C@@H](O)[C@@H]3O[C@@H]3C(=O)[C@]23C(=O)N[C@@H](CC(C)C)[C@@H]3[C@@H]1C (some centres not stated),10% [at 25.3 µM] (inactive),
O=C(NCC(O)CO)c1ccncc1Nc1ccc(I)cc1F (configuration not stated),,1.58 µM (active)
CC1(C)CC2=C3C=CC4C5(C)CCC(O)C(C)(C)C5CCC4(C)C3(C)CCC2(C)C(O)C1 (configuration not stated),8.09% [at 25.3 µM] (inactive),
COC(=O)C1=CO[C@@H](O[C@@H]2O[C@H](CO)[C@@H](O)[C@H](O)[C@H]2O)[C@H]2[C@@H]1CC(OC)O[C@@H]2C (some centres not stated),4.47% [at 25.3 µM] (inactive),
C[C@@H]1O[C@@H](O[C@@H]2[C@@H](O[C@@H]3O[C@@H](C)[C@H](O[C@@H]4OC[C@H](O)[C@H](O[C@@H]5OC[C@@H](O)[C@H](O)[C@H]5O)[C@H]4O)[C@@H](O[C@@H]4OC[C@](O)(CO)[C@H]4O)[C@H]3O)[C@H](OC(=O)[C@]34CCC(C)(C)C[C@H]3C3=CCC5[C@@]6(C)C[C@H](O)[C@H](O[C@@H]7O[C@H](CO[C@@H]8OC[C@H](O)[C@H](O)[C@H]8O)[C@@H](O)[C@H](O)[C@H]7O)C(C)(C)C6CC[C@@]5(C)[C@]3(C)C[C@H]4O)OC[C@H]2O)[C@H](O)[C@H](O)[C@H]1O (some centres not stated),-2.27% [at 6.55 µM] (inactive),
C=C1CCCC2(C)CC3(OC)OC(=O)C(C)=C3CC12 (configuration not stated),3.44% (inactive),
CC(C)=CCC/C(C)=C/CCC1(C)Oc2c(c(O)cc3c2CN(C(CCC(=O)O)C(=O)O)C3=O)CC1O (configuration not stated),-8.62% [at 25.3 µM] (inactive),
C=C(C(=O)O)C1CCC2(C)CCC(O)C(=C)C2C1 (configuration not stated),1.94% (inactive),
CC12CCC3c4ccc(OC5OC(C(=O)O)C(O)C(O)C5O)cc4CCC3C1CCC2O (configuration not stated),10.3% (inactive),
CC(=O)N[C@@H](Cc1c[nH]c2ccccc12)C(=O)N[C@@H](CCC(=O)O)C(=O)N[C@@H](Cc1cnc[nH]1)C(=O)N[C@@H](CC(=O)O)C(=O)Nc1ccc2c(C(F)(F)F)cc(=O)oc2c1 (Ac-WEHD-{AFC}),4.69% [at 38.5 µM] (inactive),
C[C@@H]1O[C@@H](O[C@H]2[C@@H](OC(=O)[C@]34CCC(C)(C)CC3C3=CCC5[C@@]6(C)C[C@H](O)[C@H](O[C@@H]7O[C@H](C(=O)O)[C@@H](O)[C@H](O)[C@H]7O)[C@@](C)(C(=O)O)C6CC[C@@]5(C)[C@]3(C)CC4)OC[C@H](O)[C@@H]2O)[C@H](O)[C@H](O)[C@H]1O[C@@H]1OC[C@@H](O)[C@H](O)[C@H]1O (some centres not stated),-4.55% [at 11.6 µM] (inactive),
CC12CCC(C(OC3OC(COC4OCC(O)(CO)C4O)C(O)C(O)C3O)C1)C(C)(C)O2 (configuration not stated),14% [at 25.3 µM] (inactive),
O=C(/C=C\c1ccc(O)cc1)N[C@@H](Cc1ccc(O)cc1)C(=O)O,9.31% [at 38.5 µM] (inactive),
O=C(O)c1cccc(S(=O)(=O)N2CCc3ccccc3C2)c1,-9.48% (inactive),
C[C@@H]1O[C@@H](O[C@H]2[C@H](O)[C@@H](O[C@@H]3O[C@H](CO)[C@@H](O)[C@H](O[C@@H]4O[C@H](CO)[C@@H](O)[C@H](O)[C@H]4O)[C@H]3O)[C@H](O[C@H]3CC[C@@]4(C)C(=CC[C@@H]5C4CC[C@@]4(C)C5C[C@@H]5OC6(CC[C@@](C)(CO[C@@H]7O[C@H](CO)[C@@H](O)[C@H](O)[C@H]7O)O6)[C@@H](C)[C@@H]54)C3)O[C@@H]2CO)[C@H](O)[C@H](O)[C@H]1O (some centres not stated),-2.15% [at 6.55 µM] (inactive),
